Source: PubChem BioAssay (EPA / NIEHS)
Results filed as inconclusive are left out. More than one record can exist for a structure, and the calls need not agree. Activity calls are given as the source filed them. How the source made its calls, unless noted: active means hit-call score of the fitted dose curve at least 0.9, where 1 is the maximum; inactive means score below 0.9.

Experiments:
[1] = UKN4_HCS_LUHMES_cell_viability: Viability Assessment in the University of Konstanz (UKN) Leist Lab Neurite Outgrowth Assay in human LUHMES cells (UKN4) (AID 2284232)
Procedure, shortened: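 Viability was read by high-content imaging of calcein-AM/H-33342-stained cells after 24 h toxicant exposure, staining included. Cells: human LUHMES on day 2 of dopaminergic differentiation, dosed shortly after attachment; DMSO baseline, bidirectional curve fitting.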

[2] = CCTE_Mundy_HCI_Cortical_NOG_BPCount: CCTE's Neurite Outgrowth Assay in rat cortical cells for Branch Point Count, Mundy Lab (AID 2284237);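 on AC50: branch points counted about two days after chemical exposure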
Procedure, shortened: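 Measured 50.33 h after dosing, this morphology endpoint uses rat primary cortical cultures labelled for betaIII-tubulin. Branch points are quantified by high-content imaging, with DMSO as negative control and baseline.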

[3] = CCTE_Mundy_HCI_hNP1_Casp3_7: CCTE's Caspase-Glo 3/7 Assay in human neuroprogenitor cells for Apoptosis, Mundy Lab (AID 2284240)
Procedure, shortened: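 Apoptosis is scored by activated caspase-3/7 luminescence in WA09-derived neural progenitor cells, measured 26.5 h after chemical dosing. Values represent gain of signal relative to DMSO vehicle.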

[4] = UKN2_HCS_IMR90_cell_viability: Viability Assessment in the University of Konstanz (UKN) Leist Lab Neural Crest Cell Migration Assay in human induced IMR90 Pluripotent Stem Cells (UKN2) (AID 2284233);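 further: cells exposed to compound for 24 h after a 24 h migration phase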
Procedure, shortened: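 After calcein-AM/Hoechst staining, viability is quantified by high-content fluorescence imaging, relative to DMSO, in iPSC (IMR90)-derived neural crest cells. Exposure lasts 24 h, starting after a 24 h migration period on PLO/laminin/fibronectin coating.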

[5] = CCTE_Mundy_HCI_Cortical_NOG_NeuronCount: CCTE's Neurite Outgrowth Assay in rat cortical cells for Neuron Count, Mundy Lab (AID 2284236; active means hit-call score of the fitted dose curve at least 0.9, where 1 is the maximum;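 further: neurons counted by imaging betaIII-tubulin and Hoechst stained cortical cells; cells exposed to compound for about 48 hours before fixation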)
Procedure, shortened: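 Read-out: neuron number by high-content imaging of betaIII-tubulin (Alexa Fluor-488) and Hoechst-labelled rat primary cortical cells.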

Measured: AC50

CCC(C)(C)C(=O)OC1=C(c2ccc(Cl)cc2Cl)C(=O)OC12CCCCC2
inactive: [1] | [2] | [3]

O=[N+]([O-])/N=C1\NCCN1Cc1ccc(Cl)nc1
not listed: [5]
inactive: all other assays above

COP(=O)(OC)OC=C(Cl)Cl
inactive: [4] | [5] | [2] | [3]
active: [2] 70 µM

CC1(C)C(C=C(Cl)Cl)C1C(=O)OC(C#N)c1ccc(F)c(Oc2ccccc2)c1 (stereo not drawn)
inactive: [4] | [5] | [2] | [3]
active: [5] 49.9 µM | [2] 63.1 µM | [3] 31.3 µM

CC(C)N(C(=O)COc1nnc(C(F)(F)F)s1)c1ccc(F)cc1
inactive: all assays above

CC1(c2ccc(Oc3ccccc3)cc2)OC(=O)N(Nc2ccccc2)C1=O (stereo not drawn)
inactive: [4] | [3]
active: [5] 23.8 µM | [2] 50 µM

CC[C@H](C)[C@H]1O[C@]2(C=C[C@@H]1C)C[C@@H]1C[C@@H](C/C=C(\C)[C@@H](O[C@H]3C[C@H](OC)[C@@H](O[C@H]4C[C@H](OC)[C@@H](O)[C@H](C)O4)[C@H](C)O3)[C@@H](C)/C=C/C=C3\CO[C@@H]4[C@H](O)C(C)=C[C@@H](C(=O)O1)[C@]34O)O2 (tested in a mixture with another compound)
active: [4] 7.09 µM | [5] 13.3 µM | [2] 8.26 µM | [3] 3.64 µM

O=C(O)COc1ccc(Cl)cc1Cl
not listed: [1]
inactive: all other assays above

CNC(=O)CSP(=S)(OC)OC
inactive: [2] | [3]
